# Only some compounds are listed: those with a hit (about 4.6% of all), similar ones and a draw of the others.
# TRHR enhancer – allosterically enhances the human TRH receptor | hit rate 0.66% among 360,000 | TRHR cells, fluo-8 calcium fluorescence, EC20 TRH enhancement | enhancement, % at 2 µM | P34981; in the data active means enhancement above about 30%; further: 0% is about no effect
#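 TRHR-expressing cells loaded with fluo-8 calcium dye were read kinetically (ex 480/em 530) during compound addition, then stimulated with an EC20 of TRH (10 nM final). Enhancement of the Gq-mediated intracellular calcium response was scored.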
# D1 agonist – activates the human D1 dopamine receptor | P21728 | HEK293 T-REx D1 cells, calcium flux, agonist mode | activation, % at 2 µM | hit rate 1% among 360,000 | AID 504660; further: 0% is about no effect
# Target sequence (P21728 whole entry, looked up): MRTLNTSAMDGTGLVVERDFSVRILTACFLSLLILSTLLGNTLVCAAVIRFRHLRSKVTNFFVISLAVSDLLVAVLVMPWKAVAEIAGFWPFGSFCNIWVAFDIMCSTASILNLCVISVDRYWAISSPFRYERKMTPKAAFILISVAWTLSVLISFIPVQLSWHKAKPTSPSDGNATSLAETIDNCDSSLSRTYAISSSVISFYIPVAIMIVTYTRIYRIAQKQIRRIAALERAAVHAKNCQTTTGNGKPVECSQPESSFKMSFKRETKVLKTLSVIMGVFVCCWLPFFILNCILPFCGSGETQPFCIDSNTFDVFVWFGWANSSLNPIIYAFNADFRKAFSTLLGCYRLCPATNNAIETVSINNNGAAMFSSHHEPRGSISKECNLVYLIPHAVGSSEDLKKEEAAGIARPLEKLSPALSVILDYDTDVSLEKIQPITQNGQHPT
#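 Agonism was scored from calcium flux recorded over 180 s (1 read/s) after pintool compound addition, following a 10-cycle baseline. Cells were inducible force-coupled HEK293 TREx D1, plated overnight at 30 C and loaded with no-wash calcium dye.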
# D1 PAM – human D1 dopamine receptor positive modulation; HEK293 TREx D1 cells, calcium flux, dopamine EC20 potentiation; hit rate 0.036% among 360,000; P21728; potentiation, % at 10 µM; in the data active means potentiation above about 30%; further: 0% is about no effect
# TRHR ag – TRH receptor (human) agonism; P34981; TRHR cells, calcium flux fluo-8, FDSS agonist mode; activation, % at 2 µM; hit rate 0.18% among 360,000; AID 493084; further: 0% is about no effect
#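 Fluo-8-loaded TRHR cells; 10 s baseline, compound added, kinetic Ca2+ fluorescence read 1/s, agonist mode.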
# D1 antagonist – antagonists of human D1 dopamine receptor | HEK293 TREx D1 cells, calcium flux, dopamine EC80; stronger effect = lower value | hit rate 3.2% among 360,000 | P21728 | activity change, negative = inhibition, % at 10 µM; in the data active means activity change below about -30%; further: on the % scale 0 is the no-effect control and ±100 the full control effect
#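 Cells carrying a force-coupled, tetracycline-inducible human D1 receptor report calcium flux. Each well gets a 10 s baseline, compound with 180 s monitoring, then an EC80 dopamine stimulus with a second 180 s kinetic read.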
# * marks the source's active call; other numbers are inactive results; x = no result shown. Unless noted, no stated cut-off is given here; in the data, active means activation above about 30%; inactive means the rest.
SMILES,TRHR enhancer,D1 agonist,D1 PAM,TRHR ag,D1 antagonist
COc1ccc(NC(=O)c2cc(C)nc3c2c(C)nn3-c2ccc(C)cc2)cc1OC,10,0,0,0,-18
CCN(Cc1nc(-c2ccc(OC)c(OC)c2)no1)S(=O)(=O)c1ccc(OC)cc1,-4,1,2,0,-34*
CCOC(=O)c1c[nH]n(-c2ccccc2)c1=O,0,1,-5,0,-15
Cc1ccn2c(=O)cc(CSc3nnc(C)s3)nc2c1,-24,0,-6,0,-8
O=c1cc(O)c(-c2ccc(Cl)cc2)c(Cl)[nH]1,0,2,2,-1,-2
C[C@@H](NC(=O)c1nc[nH]c1C(=O)NC1CCN(C(=O)OC(C)(C)C)CC1)c1ccccc1,0,0,2,0,-67*
CCN(CC)C(=O)CN(c1cc2c(cc1OC)oc1ccccc12)S(=O)(=O)c1ccccc1,-4,2,-11,1,-68*
Cc1onc(-c2ccccc2)c1C(=O)NNC(=S)NC(=O)c1ccc(Br)cc1,-4,134*,-1,27,12
Cc1ccc(C(=O)CCS(=O)(=O)c2ccc(Br)cc2)cc1,-1,6,-2,-1,1
O=C1c2cccc3cccc(c23)C(=O)N1c1ccc(O)cc1,3,3,-3,0,-1
CNCCC(Oc1ccc(C(F)(F)F)cc1)c1ccccc1 (stereo not given),5,62*,x,3,x
Cn1c(Cc2nc(-c3cnccn3)no2)nnc1SCC(=O)Nc1ccccc1,10,0,4,0,-87*
CCSc1nsc(NC(=O)Nc2cccc(F)c2)n1,-3,42*,-7,7,-44*
O=C(C1CCN(S(=O)(=O)Cc2ccccc2)CC1)N1CCN(c2ccc(F)cc2)CC1,-4,-1,-3,0,-9
O=C(Cn1c(-c2cccs2)cc2ccccc21)NCCCN1CCN(c2ccccc2F)CC1,1,1,-5,0,-62*
O=C(c1ccncc1)N1CCN(S(=O)(=O)c2cccc(C(F)(F)F)c2)CC1,-5,0,4,0,1
COc1ccccc1NC(=O)CSc1nncn2c1cc1sccc12,9,5,-4,0,-10
COc1ccc(-c2[nH]n(-c3ccc([N+](=O)[O-])cc3)c(=O)c2C=NCc2ccncc2)cc1,5,6,-8,-2,-31*
COc1ccccc1N(C)S(=O)(=O)c1ccc(C(=O)Nc2nccs2)cc1,-19,0,-5,0,-66*
Clc1ccc(OCc2nc(-c3ccc(Br)o3)no2)cc1,6,2,-2,0,-40*
Cc1ccc(-c2noc(CNS(=O)(=O)c3ccccc3)n2)cc1,6,6,-3,0,-17
Cc1ccc(S(=O)(=O)c2nnn(-c3ccc(F)c(Cl)c3)c2N)cc1,10,76*,2,5,-23
CCCOC(=O)CSc1ncnc2sc3c(c12)CCC(C)C3 (stereo not given),3,5,-1,0,8
CC1=C(c2ccc(Cl)cc2)S(=O)(=O)N=C1N1CCN(c2cccc(C)c2)C(C)C1 (stereo not given),2,5,0,0,-1
CSC1=NSC2=NC(=O)/C(=C\c3coc4ccccc4c3=O)C(=N)N12,19,306*,4,121*,-48*
SMILES,TRHR enhancer,D1 agonist,D1 PAM,TRHR ag,D1 antagonist
Cc1ccc(C)c(NC(=O)c2cc(S(=O)(=O)N3CCCCCC3)ccc2F)c1,8,-3,0,0,-2
CCOc1ccc(S(=O)(=O)N2CCN(c3cccc(C(F)(F)F)c3)CC2)cc1OCC,2,4,-1,1,-10
O=C(CN1CCN(CCOCCO)CC1)N1c2ccccc2Sc2ccc(Cl)cc21,9,0,2,0,-6
O=c1c2c([nH]n1-c1ccccc1)CCCC2,4,1,4,0,-1
Cc1ccc(C(C)C)c(OC/C(O)=C(\C#N)c2nc3ccccc3[nH]2)c1,1,2,-4,0,-32*
COc1ccc2c(CNCCc3ccccc3)c(C(=O)O)n(Cc3cccc(F)c3)c2c1,7,0,-3,0,4
O=C(Cc1ccc(-n2cccc2)cc1)NCc1cccs1,-2,1,-9,-1,-34*

# Screens: PubChem BioAssay, National Center for Advancing Translational Sciences (NCATS)
